Test results published in PubChem BioAssay (NCI).
Several values for one entry are separate records, joined by “and”; a condition that tells them apart may be missing. Equal entries are not always repeated. The panel holds about 83,000 compounds, 20% with a hit somewhere; the sample as a whole holds those more often.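 Method: cells in 96-well plates; compound added at one concentration; 48 h incubation; percent growth measured; values under 10 scored active.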 Activity calls are given as the source filed them.

What was measured:
Assay in all cases: NCI-60 one-dose screen, 48 h (100 = growth as untreated, 0 = no growth, -100 = all killed)
Conditions in all cases: 10 µM unless noted
HCT-15 colon = system: HCT-15 colon
HT29 colon = system: HT29 colon
SNB-75 CNS = system: SNB-75 CNS
SNB-19 CNS = system: SNB-19 CNS
U251 CNS = system: U251 CNS
PC-3 prostate = system: PC-3 prostate
SK-MEL-5 melanoma = system: SK-MEL-5 melanoma
UACC-62 melanoma = system: UACC-62 melanoma
LOX IMVI melanoma = system: LOX IMVI melanoma
SK-MEL-28 melanoma = system: SK-MEL-28 melanoma

Measured: growth

O=[N+]([O-])c1ccc(N/N=C/C2CCCCCC2)c([N+](=O)[O-])c1
inactive: HCT-15 colon 89.1% | HT29 colon 100% | SNB-75 CNS 117% | SNB-19 CNS 102% | U251 CNS 96.8% | PC-3 prostate 79.7% | SK-MEL-5 melanoma 96.9% | UACC-62 melanoma 81% | LOX IMVI melanoma 89.2% | SK-MEL-28 melanoma 99.7%

CCNC1=CC(=O)c2ncccc2C1=O
inactive: HCT-15 colon 10.8% | SNB-19 CNS 19.6% | U251 CNS 30.7% | PC-3 prostate 44.7%
active: HT29 colon 8.49% | SNB-75 CNS -91% | SK-MEL-5 melanoma -98.3% | UACC-62 melanoma -95.3% | LOX IMVI melanoma -35.3% | SK-MEL-28 melanoma -37%

O=c1[nH]nnc2cc(Cl)ccc12
inactive: HCT-15 colon 93.9% and 104% | HT29 colon 109% and 129% | SNB-75 CNS 87.1% and 83% | SNB-19 CNS 104% and 103% | U251 CNS 97.3% and 93.8% | PC-3 prostate 103% and 90.7% | SK-MEL-5 melanoma 100% | UACC-62 melanoma 99.8% and 101% | LOX IMVI melanoma 101% | SK-MEL-28 melanoma 117% and 109%

COC(=O)CCOc1ccccc1
inactive: HCT-15 colon 101% | HT29 colon 97.9% | SNB-75 CNS 61.1% | SNB-19 CNS 99.5% | U251 CNS 96% | PC-3 prostate 85.3% | SK-MEL-5 melanoma 95.5% | UACC-62 melanoma 99% | LOX IMVI melanoma 91.3% | SK-MEL-28 melanoma 123%

NNC(=O)Nc1ccccc1
inactive: HCT-15 colon 99.8% | HT29 colon 106% | SNB-75 CNS 87.9% | SNB-19 CNS 102% | U251 CNS 99.1% | PC-3 prostate 93.5% | SK-MEL-5 melanoma 101% | UACC-62 melanoma 94.3% | LOX IMVI melanoma 98.1% | SK-MEL-28 melanoma 109%

CC1=CC(=O)C=CC1=Nc1ccc(N(C)C)cc1
inactive: HCT-15 colon 96.8% and 32.4% | HT29 colon 105% and 45.1% | SNB-75 CNS 123% and 76.4% | SNB-19 CNS 97.1% and 73.4% | U251 CNS 21.2% | PC-3 prostate 56% and 12.1% | SK-MEL-5 melanoma 89.4% and 17.6% | UACC-62 melanoma 88.1% and 18.2% | LOX IMVI melanoma 83.4% | SK-MEL-28 melanoma 96.8% and 74.7%

CC1OS(=O)OC1C (stereo not given)
inactive: HCT-15 colon 94% and 98.6% | HT29 colon 88.7% and 104% | SNB-75 CNS 92.6% and 94.7% | SNB-19 CNS 101% | U251 CNS 100% and 101% | PC-3 prostate 100% and 97.5% | SK-MEL-5 melanoma 99.9% and 98% | UACC-62 melanoma 95.5% and 89.8% | LOX IMVI melanoma 94.1% and 91.6% | SK-MEL-28 melanoma 109% and 103%

O=C1C(=O)c2ccccc2C(O)=C1CC=C(Cl)Cl
inactive: HCT-15 colon 25.8% and 30.7% | HT29 colon 31.4% and 34.8% | SNB-75 CNS 54.3% and 57.4% | SNB-19 CNS 52.9% and 61.9% | U251 CNS 42.5% and 42.8% | PC-3 prostate 35.3% and 40.9% | SK-MEL-5 melanoma 48.4% and 48.1% | UACC-62 melanoma 55.7% and 60% | LOX IMVI melanoma 16.7% and 27.4% | SK-MEL-28 melanoma 70.1%

CCOC(=O)CN1CCC(C(=O)OCC)CC1
inactive: HCT-15 colon 125% | HT29 colon 104% | SNB-75 CNS 106% | SNB-19 CNS 110% | U251 CNS 107% | PC-3 prostate 88.8% | SK-MEL-5 melanoma 103% | UACC-62 melanoma 94.6% | LOX IMVI melanoma 99.3% | SK-MEL-28 melanoma 108%

Cn1c(-c2ccccc2)cc(=O)cc1-c1ccccc1
inactive: HCT-15 colon 22.7% | HT29 colon 24.7% | SNB-75 CNS 119% | SNB-19 CNS 89% | U251 CNS 82.7% | PC-3 prostate 67.1% | SK-MEL-5 melanoma 95.3% | UACC-62 melanoma 81.5% | LOX IMVI melanoma 73.2% | SK-MEL-28 melanoma 118%

O=COCCCc1ccccc1
inactive: HCT-15 colon 107% | HT29 colon 95.9% | SNB-75 CNS 109% | SNB-19 CNS 96.7% | U251 CNS 94.5% | PC-3 prostate 94.4% | SK-MEL-5 melanoma 98.2% | UACC-62 melanoma 88.7% | LOX IMVI melanoma 99% | SK-MEL-28 melanoma 108%

CCOC(=O)C1=CC(=O)CC(C)(C)O1
inactive: HCT-15 colon 101% and 103% | HT29 colon 92.6% and 101% | SNB-75 CNS 116% | SNB-19 CNS 104% and 109% | U251 CNS 104% and 99.9% | PC-3 prostate 88.7% and 105% | SK-MEL-5 melanoma 112% | UACC-62 melanoma 104% and 106% | LOX IMVI melanoma 103% and 107% | SK-MEL-28 melanoma 119% and 120%

NCCCCCC(=O)O
inactive: HCT-15 colon 103% [middle of 4 runs] | HT29 colon 100% [middle of 4 runs] | SNB-75 CNS 93.6% [middle of 4 runs] | SNB-19 CNS 103% [middle of 4 runs] | U251 CNS 107% and 104% and 91.4% | PC-3 prostate 106% [middle of 4 runs] | SK-MEL-5 melanoma 108% and 109% and 110% | UACC-62 melanoma 112% [middle of 4 runs] | LOX IMVI melanoma 100% [middle of 4 runs] | SK-MEL-28 melanoma 112% and 109% and 119%

Oc1cccnc1CN1CCOCC1
inactive: HCT-15 colon 105% and 104% | HT29 colon 97.7% and 106% | SNB-75 CNS 88.9% and 81.5% | SNB-19 CNS 101% and 98.9% | U251 CNS 104% and 102% | PC-3 prostate 93.9% and 96.3% | SK-MEL-5 melanoma 106% and 98.4% | UACC-62 melanoma 101% and 94.5% | LOX IMVI melanoma 93.1% | SK-MEL-28 melanoma 107% and 105%

Cc1cc(O)c(C(C)C)cc1N=O
inactive: HCT-15 colon 94.3% and 98.9% | HT29 colon 114% and 94.1% | SNB-75 CNS 96.7% | SNB-19 CNS 96.1% and 99.4% | U251 CNS 97.6% | PC-3 prostate 109% and 97.6% | SK-MEL-5 melanoma 99.6% and 104% | UACC-62 melanoma 99.7% and 103% | LOX IMVI melanoma 88.5% and 99.5% | SK-MEL-28 melanoma 110% and 113%

Cc1ccc(S(=O)(=O)n2ccnc2)cc1
inactive: HCT-15 colon 105% | HT29 colon 106% | SNB-75 CNS 87.6% | SNB-19 CNS 117% | U251 CNS 101% | PC-3 prostate 103% | SK-MEL-5 melanoma 99.9% | UACC-62 melanoma 92.7% | LOX IMVI melanoma 95.5% | SK-MEL-28 melanoma 111%

CCCC(=O)Oc1ccc(CC)cc1
inactive: HCT-15 colon 99.5% | HT29 colon 108% | SNB-75 CNS 88.8% | SNB-19 CNS 109% | U251 CNS 98.4% | PC-3 prostate 101% | SK-MEL-5 melanoma 106% | UACC-62 melanoma 105% | LOX IMVI melanoma 97.8% | SK-MEL-28 melanoma 117%

CCOC(=O)c1ccc(C(=N)N)cc1
inactive: HCT-15 colon 103% | HT29 colon 106% | SNB-75 CNS 100% | SNB-19 CNS 113% | U251 CNS 100% | PC-3 prostate 89.6% | SK-MEL-5 melanoma 107% | UACC-62 melanoma 108% | LOX IMVI melanoma 97.9% | SK-MEL-28 melanoma 120%

Cn1c(N)c(N=O)c(=O)n(C)c1=O
inactive: HCT-15 colon 105% and 101% | HT29 colon 111% and 90.2% | SNB-75 CNS 86.9% and 92.6% | SNB-19 CNS 99.8% and 102% | U251 CNS 92.9% and 101% | PC-3 prostate 96.2% and 96.9% | SK-MEL-5 melanoma 137% and 99.6% | UACC-62 melanoma 103% and 93.1% | LOX IMVI melanoma 100% | SK-MEL-28 melanoma 104% and 100%

CCC/C(=N/NC(N)=O)c1ccco1
inactive: HCT-15 colon 103% | HT29 colon 93.7% | SNB-75 CNS 75.2% | SNB-19 CNS 90.1% | U251 CNS 91.8% | PC-3 prostate 86.8% | SK-MEL-5 melanoma 99.5% | UACC-62 melanoma 92.7% | LOX IMVI melanoma 98.1% | SK-MEL-28 melanoma 97.7%

Cc1c(O)nc(N)[nH]c1=O
inactive: HCT-15 colon 106% | HT29 colon 106% | SNB-75 CNS 102% | SNB-19 CNS 108% | U251 CNS 100% | PC-3 prostate 101% | SK-MEL-5 melanoma 113% | UACC-62 melanoma 100% | LOX IMVI melanoma 99.4% | SK-MEL-28 melanoma 110%

CC(C)(C)C1=CC(=O)C(C(C)(C)C)=CC1=O
inactive: HCT-15 colon 97.9% and 105% | HT29 colon 109% and 99.8% | SNB-75 CNS 104% and 96.6% | SNB-19 CNS 86.2% and 101% | U251 CNS 96.2% and 94.2% | PC-3 prostate 90.8% and 101% | SK-MEL-5 melanoma 93.5% and 108% | UACC-62 melanoma 87.1% and 99.6% | LOX IMVI melanoma 91.6% and 99.5% | SK-MEL-28 melanoma 114% and 109%
